Source: PubChem BioAssay (NCI)
This is part of a sample that, as a whole, favours compounds with a hit. Of some 79,000 tested, about 15% had one in any assay. The source made the active and inactive calls. Rule as the data show it: active = growth inhibition above about 70%; inactive = the rest.

Experiments:
[1] = NCI Yeast Anticancer Drug Screen. Data for the rad52 strain (AID 147);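 also: 0% = growth of vehicle-treated control cultures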; conditions: S. cerevisiae rad52 mutant growth inhibition, stronger effect = higher value
Outline: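 DNA repair-defective yeast; compound exposure; growth scored against vehicle controls.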

[2] = NCI Yeast Anticancer Drug Screen. Data for the wt1 strain (AID 149);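 also: 0% = growth of vehicle-treated wt1 cultures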; conditions: S. cerevisiae wt1 strain (SPY 50644) growth inhibition, stronger effect = higher value
Outline: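 Each compound is tested on wt1 yeast and the loss of growth versus vehicle gives the inhibition value.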

[3] = NCI Yeast Anticancer Drug Screen. Data for the rad50EPP+ strain (AID 151);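 also: 0% = growth of vehicle-treated control cultures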; conditions: S. cerevisiae rad50 mutant strain, stronger effect = higher value
Outline: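 rad50EPP+ yeast treated with test compounds. Readout: growth vs vehicle control.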

[4] = NCI Yeast Anticancer Drug Screen. Data for the rad50 strain (AID 155);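 also: 0% = growth of vehicle-only cultures of the same strain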; conditions: S. cerevisiae rad50 strain growth inhibition, stronger effect = higher value
Outline: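 Vehicle-treated cultures provide the reference for the growth inhibition reported for compound-exposed, repair-deficient yeast.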

[5] = NCI Yeast Anticancer Drug Screen. Data for the mec2-1 strain (AID 157); conditions: S. cerevisiae mec2-1 strain, stronger effect = higher value
Outline: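 Growth inhibition is read against vehicle-treated controls after compound exposure of the mec2-1 yeast strain, which is defective in DNA damage repair or cell cycle control.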

[6] = NCI Yeast Anticancer Drug Screen. Data for the rad14 strain (AID 159);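 also: 0% = growth of vehicle-treated control cultures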; conditions: S. cerevisiae rad14 strain growth inhibition, stronger effect = higher value
Outline: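 Inhibition of growth is reported for a repair-deficient yeast mutant following compound treatment, calculated relative to cultures that received vehicle.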

[7] = NCI Yeast Anticancer Drug Screen. Data for the sgs1 mgt1 strain (AID 161);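 also: 0% = growth of cultures given vehicle only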; conditions: S. cerevisiae sgs1 mgt1 strain, stronger effect = higher value
Outline: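 Yeast cells carrying a defined DNA-repair defect were exposed to test compounds. Growth inhibition was measured relative to vehicle-treated controls.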

[8] = NCI Yeast Anticancer Drug Screen. Data for the CLN2oe strain (AID 163);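 also: 0% = growth of vehicle-only control cultures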; conditions: S. cerevisiae CLN2oe strain, stronger effect = higher value
Outline: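 Compound-treated yeast; growth vs vehicle ctrl = % inhibition. Genetically altered strain (cell-cycle control).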

[9] = NCI Yeast Anticancer Drug Screen. Data for the cln2 rad14 strain (AID 165);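 also: 0% = growth equal to vehicle treated cultures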; conditions: S. cerevisiae cln2 rad14 strain, stronger effect = higher value
Outline: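 Growth inhibition, relative to vehicle-treated controls, is the read-out. The test organism is a yeast strain with defined genetic alterations, cln2 rad14.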

[10] = NCI Yeast Anticancer Drug Screen. Data for the bub3 strain (AID 167); conditions: S. cerevisiae bub3 mutant strain, stronger effect = higher value
Outline: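 Mutant yeast screening strain plus compound; vehicle-treated cultures serve as the 0% inhibition reference.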

[11] = NCI Yeast Anticancer Drug Screen. Data for the wt2 strain (AID 169); conditions: S. cerevisiae wt2 strain growth inhibition, stronger effect = higher value
Outline: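 Compound exposure of yeast; growth compared with vehicle controls; inhibition reported.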

[12] = NCI Yeast Anticancer Drug Screen. Data for the mlh1 strain (AID 171);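 also: 0% = growth of vehicle-treated control cultures of the same strain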; conditions: S. cerevisiae mlh1 strain growth inhibition, stronger effect = higher value
Outline: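 Compounds are applied to a genetically altered yeast strain, and its growth is compared with that of vehicle-treated cultures to give percent inhibition.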

[13] = NCI Yeast Anticancer Drug Screen. Data for the sgs1 strain (AID 173);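 also: 0% = growth of vehicle-only control cultures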; conditions: S. cerevisiae sgs1 mutant, stronger effect = higher value
Outline: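 Compounds applied to genetically altered yeast; growth compared with vehicle-treated cultures to give % inhibition.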

[14] = NCI Yeast Anticancer Drug Screen. Data for the mlh1 rad18 strain (AID 175); conditions: S. cerevisiae mlh1 rad18 strain growth inhibition, stronger effect = higher value
Outline: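 Cells of a genetically altered yeast strain, deficient in DNA damage repair, were treated with compound. Their growth was then compared with that of vehicle-treated cultures to give inhibition.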

[15] = NCI Yeast Anticancer Drug Screen. Data for the rad18 strain (AID 177); conditions: S. cerevisiae rad18 mutant growth inhibition, stronger effect = higher value
Outline: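 Compounds are applied to a repair-deficient yeast strain, and growth is compared with that of vehicle-treated cultures to give percent inhibition.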

[16] = at 5.0 µM (retest, dose inferred, filed as 0.5)
[17] = at 50.0 µM (retest, dose inferred, filed as 5.0)

Measured: growth inhibition

CC(C)/C(Cl)=N\OC(=O)Nc1cccc(Cl)c1
active: [5]; at 50.0 µM 87.8% | [7]; [17] 83% | [7]; at 50.0 µM 85.2% | [9]; at 50.0 µM 72.3% | [10]; [17] 88% | [10]; at 50.0 µM 82.3% | [14]; at 50.0 µM 77.5%
inactive: [1]; at 1.2 µM -4% | [1]; at 3.7 µM -7% | [1]; at 11.0 µM -4% | [1]; at 33.0 µM -3% | [1]; at 100.0 µM -2% | [2]; at 1.2 µM -2% | [2]; at 3.7 µM 0% | [2]; at 11.0 µM -1% | [2]; at 33.0 µM -2% | [2]; at 100.0 µM 1% | [3]; at 1.2 µM -2% | [3]; at 3.7 µM -2% | [3]; at 11.0 µM 1% | [3]; at 33.0 µM 2% | [3]; at 100.0 µM 0% | [4]; at 1.2 µM -2% | [4]; at 3.7 µM -5% | [4]; [16] 8% | [4]; at 11.0 µM -26% | [4]; at 33.0 µM -1% | [4]; [17] 47% | [4]; at 50.0 µM 69.5% | [4]; at 100.0 µM 3% | [5]; at 1.2 µM 0% | [5]; at 3.7 µM 0% | [5]; [16] -17% | [5]; at 11.0 µM 2% | [5]; at 33.0 µM 2% | [5]; [17] 30% | [5]; at 100.0 µM 1% | [6]; at 1.2 µM 0% | [6]; at 3.7 µM 2% | [6]; at 11.0 µM 0% | [6]; at 33.0 µM 4% | [6]; at 100.0 µM 6% | [7]; [16] -17% | [8]; at 1.2 µM -4% | [8]; at 3.7 µM -3% | [8]; at 11.0 µM -6% | [8]; at 33.0 µM -3% | [8]; at 100.0 µM 10% | [9]; [16] -3% | [9]; [17] 19% | [10]; at 1.2 µM 1% | [10]; at 3.7 µM 4% | [10]; [16] -29% | [10]; at 11.0 µM 10% | [10]; at 33.0 µM 12% | [10]; at 100.0 µM 10% | [11]; at 1.2 µM -2% | [11]; at 3.7 µM -3% | [11]; at 11.0 µM -2% | [11]; at 33.0 µM -4% | [11]; at 100.0 µM 0% | [12]; at 1.2 µM -1% | [12]; at 3.7 µM -7% | [12]; at 11.0 µM 0% | [12]; at 33.0 µM 0% | [12]; at 100.0 µM -2% | [13]; at 1.2 µM 0% | [13]; at 3.7 µM 1% | [13]; at 11.0 µM 2% | [13]; at 33.0 µM 1% | [13]; at 100.0 µM 2% | [14]; [16] -12% | [14]; [17] 22% | [15]; at 1.2 µM -7% | [15]; at 3.7 µM -8% | [15]; at 11.0 µM -10% | [15]; at 33.0 µM -24% | [15]; at 100.0 µM -1%
